NS1 function inh – qHTS Assay for Inhibitors of Influenza NS1 Protein Function | Potency, µM (top dose mostly 46.1 µM), inactives show at the top dose activity, positive = more growth | 270,000 compounds, 0.4% hits; note: actives are rising curves; nearly all actives have a fitted effect of over 50% in size
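Growth recovery, yeast-based: influenza A NS1 expressed in S. cerevisiae causes slow growth, and suppressors are detected by OD600. The parent strain without NS1 is used as positive control.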
Pf growth 96h – Primary qHTS for delayed death inhibitors of the malarial parasite plastid, 96 hour incubation; P. falciparum luciferase reporter growth, 96 h; Potency, µM (top dose mostly 28.7 µM), for the others: top-dose activity change, negative = inhibition, usual class: inhibitors; AID 504834, 2011; 320,000 compounds, 6.9% hits; active = well fitted inhibition curve with a large enough effect; inconclusive = small, poorly fitted or top-dose-only effect, or another doubt; inactive = no such curve, though single readings can be large or run the other way; note: % is set by controls: 0 for no effect and ±100 for the full control effect
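P. falciparum expressing integrated firefly luciferase grown in erythrocytes (2% hematocrit, 0.05% parasitemia final) with compounds for 96 hours at 37 C, 5% CO2. Growth inhibition read as loss of luminescence after adding luciferase detection reagent.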
Pf growth 48h – Primary qHTS for delayed death inhibitors of the malarial parasite plastid, 48 hour incubation; P. falciparum luciferase growth in erythrocytes, 48 h; 310,000 compounds, 5.9% hits; Potency, µM (series often up to 28.7 µM), for the others: at the top dose activity change, negative = inhibition, usual class: inhibitors; active = well fitted inhibition curve with a large enough effect; inconclusive = small, poorly fitted or top-dose-only effect, or another doubt; inactive = no such curve, though single readings can be large or run the other way; note: % is set by controls: 0 for no effect and ±100 for the full control effect
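Parasite viability was followed by luminescence of a genomically integrated firefly luciferase. Cultures held 0.1% parasitemia at 2% hematocrit (final), incubated under 5% CO2 at 37 C.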
SARS PLP yeast – qHTS of Yeast-based Assay for SARS-CoV PLP. S. cerevisiae expressing SARS-CoV PLpro, growth rescue. Potency, µM (titrated, usually from 32.9 µM), for the others: top-dose activity, positive = growth rescue, actives largely listed as activators. 330,000 compounds, 0.19% hits. AID 485353, 2010; note: 0% is about no effect; nearly all actives have a fitted effect of over 55% in size
The depositor's hits bear a star. An excerpt weighted towards active compounds, which were near 10% of everything screened. Unless noted, calls come from the whole dose curve. Potency is the fitted concentration of half-maximal effect.

How did CN(C)Cc1c(O)ccc2ccccc12 do in these assays?
NS1 function inh: -1.6%; Pf growth 96h: -3.3%; Pf growth 48h: inconclusive; SARS PLP yeast: -0.5%

Results for CCOc1ccccc1NC(=S)NC1CC2CCC1C2 (configuration not stated) ?
NS1 function inh: -68.2%; Pf growth 96h: 5.22µM*; Pf growth 48h: inconclusive; SARS PLP yeast: -2.1%

Results for Cc1c(C(=O)NCCS(=O)(=O)N2CCN(c3ccccc3F)CC2)cccc1[N+](=O)[O-] ?
NS1 function inh: 3.7%; Pf growth 96h: 7.6%; Pf growth 48h: 10.7%; SARS PLP yeast: 0.4%

How did Cc1cccc(C)c1NC(=O)CC(NCCc1ccccc1)C(=O)O (configuration not stated) do in these assays?
NS1 function inh: 7.3%; Pf growth 96h: inconclusive; Pf growth 48h: 4.7%; SARS PLP yeast: 16.1%

How did COc1ccc(NC(=O)CSCC(=O)N(C)Cc2ccc(Cl)c(Cl)c2)cc1 do in these assays?
Pf growth 96h: inconclusive; Pf growth 48h: 13.1µM*; SARS PLP yeast: -18.9%

Results for CCCS(=O)(=O)c1nc(S(=O)(=O)c2ccc(C)cc2)c(NCc2ccco2)s1 ?
NS1 function inh: 5.9%; Pf growth 96h: inconclusive; Pf growth 48h: 11.7µM*; SARS PLP yeast: 5.2%

Results for Cc1cc(C)n(C(=O)c2ccc(NC(=O)C3COc4ccccc4O3)cc2)n1 (configuration not stated) ?
NS1 function inh: -94.4%; Pf growth 96h: 8.28µM*; Pf growth 48h: 29.6%

How did O=C(NCc1cccnc1)c1ccc(-c2ccc(Cl)cc2)o1 do in these assays?
NS1 function inh: -0.1%; Pf growth 96h: -0.5%; Pf growth 48h: -15.3%; SARS PLP yeast: -1.1%

Results for COc1cc2c3nnc(-c4ccc(F)cc4)c-3cn(Cc3cccc(C)c3)c2cc1OC ?
NS1 function inh: 23.3%; Pf growth 96h: 0.465µM*; Pf growth 48h: 0.586µM*; SARS PLP yeast: 0.0%

Results for Cc1ccc(C)c(N2N=C(C(=O)NCCN3C(=O)S/C(=C\c4cccnc4)C3=O)CCC2=O)c1 ?
Pf growth 96h: 11.6%; Pf growth 48h: -28.3%; SARS PLP yeast: -6.7%

Results for OCC[C@H]1C[C@H](O)[C@@H](O)[C@@]2(CCCc3ccccc3O2)O1 ?
Pf growth 96h: 46.4%; Pf growth 48h: 16.7%; SARS PLP yeast: -16.0%

What do the screens show for `CCCn1c(CN(C)Cc2ccccc2)nc2c1c(=O)n(C)c(=O)n2C`?
NS1 function inh: -3.0%; Pf growth 96h: 44.7%; Pf growth 48h: -14.8%; SARS PLP yeast: 10.6%

How did CCCCOc1ccc(Br)cc1/C(C)=N/NC1=NCCN1 do in these assays?
NS1 function inh: -22.3%; Pf growth 96h: -10.0%; Pf growth 48h: 4.65µM*; SARS PLP yeast: -41.1%

Results for CCN(CC(=O)Nc1c(F)cccc1F)C(=O)c1ccc(S(=O)(=O)N2CCC(C)CC2)cc1 ?
Pf growth 96h: -86.9%; Pf growth 48h: inconclusive; SARS PLP yeast: 6.2%

What do the screens show for `COc1ccc(-n2nc(C(=O)NCC(=O)N3CCN(Cc4ccccc4)CC3)c3ccccc3c2=O)cc1OC`?
NS1 function inh: -7.7%; Pf growth 96h: 1.04µM*; Pf growth 48h: inconclusive; SARS PLP yeast: -3.1%

What do the screens show for `COC(=O)Cc1ccc(O)c(N)c1`?
NS1 function inh: 5.4%; Pf growth 96h: 1.85µM*; Pf growth 48h: inconclusive; SARS PLP yeast: 1.4%

Results for CC1CCC2C(=O)N(c3cccc(C(=O)Nc4ccc(F)cc4)c3)C(=O)C2C1 (configuration not stated) ?
NS1 function inh: 5.8%; Pf growth 96h: 15.9%; Pf growth 48h: -24.1%; SARS PLP yeast: -1.6%

How did Cc1ccc(C(=O)Nc2c(-c3cccs3)nc3cc(C)ccn23)cc1 do in these assays?
NS1 function inh: 13.3%; Pf growth 96h: 13.7%; Pf growth 48h: inconclusive; SARS PLP yeast: 3.9%

Results for CN(CC(=O)Nc1ccc2c(c1)OCCO2)S(=O)(=O)c1ccc(Br)s1 ?
NS1 function inh: -17.7%; Pf growth 96h: 13.1µM*; SARS PLP yeast: 8.3%

How did Cc1ccc(S(=O)(=O)O)cc1C do in these assays?
Pf growth 96h: 18.3%; Pf growth 48h: -3.3%

How did Cn1c(=O)c2c(nc(NCc3ccco3)n2C/C=C/c2ccccc2)n(C)c1=O do in these assays?
NS1 function inh: -35.0%; Pf growth 96h: 9.28µM*; Pf growth 48h: 8.28µM*; SARS PLP yeast: -0.2%

Results for COc1ccc(/C=C/C(=O)NCC(c2ccc(F)cc2)N2CCOCC2)cc1OC (configuration not stated) ?
NS1 function inh: -30.5%; Pf growth 96h: inconclusive; Pf growth 48h: 8.28µM*; SARS PLP yeast: 5.5%

Compound activity deposited in PubChem BioAssay by National Center for Advancing Translational Sciences (NCATS).
